Laboratory results taken from ChEMBL document CHEMBL3988442, “University of Dundee, Small-Polar-MMV Screening Library” (2021).
In all, about 48,000 compounds went through this assay and about 13,000 (27%) showed an effect of 50% or more. The list shows a part of the results.

The compounds below were run on Wolbachia pipientis (assay: Anti-Wolbachia Cell-Based Screen). Conditions: 5 µM.
Format: functional
Design: scale not given: in the data most compounds retested in dose-response had high values

SMILES	Percent Effect [%]
CCN(CC)C1CCN(C(=O)NCc2nncn2CC)CC1	7.856
CC(C)N1CCC(Nc2ccn(CCC#N)n2)C1=O (stereo not given)	1.087
Cc1cc(-c2cnc(N3CCCC3)nc2-c2ccc(C)s2)on1	81.04
O=C(CCCOc1cccc(F)c1)N1CCCC(n2cccn2)C1 (stereo not given)	116.5
CC(C)Oc1ncccc1CNC(=O)N1CCOCC1	12.39
Cc1nn(C)cc1C1=NS(=O)(=O)N(C)C(C(=O)Nc2ccc(Br)cc2)=C1	160.2
CN1C[C@H](COCC2CC2)[C@H]2CCN(Cc3ccco3)CC[C@H]2C1=O	-20.01
CN(Cc1cc(-c2cccnc2)no1)C(=O)C1CCCN1S(C)(=O)=O (stereo not given)	-3.149
Cc1nc(N(C)C)nc(NCCc2c[nH]cn2)c1C	92.29
Cc1nn(C)c(N(C)C)c1CNCc1cccc(CN(C)C(C)C)c1	4.552
CC(C)Nc1ccc2c(c1)C1(CCOCC1)C(=O)N2c1ccsc1	-5.936
Cc1cc(C(=O)N[C@H]2CC[C@@]3(CCC(=O)N3CC3CC3)CC2)no1	-41.45
CSCC(C)(O)CNC(=O)c1cc(Cl)ccc1Cl (stereo not given)	2.772
O=C(c1ccc(Br)s1)N1CCN(Cc2ccc(OC(F)(F)F)cc2)CC1	-12.95
CCOc1c(Br)cc(/C=C/c2ncc(C(=O)O)s2)cc1OC	109.6
O=C(CCc1ccccn1)N1CCCN(C(=O)CC2CCCC2)CC1	129.1
O=C(O)c1cc2c(nc1-c1ccncc1)CCN(Cc1ccoc1)CC2	-1.034
O=C(NS(=O)(=O)c1cc(Cl)sc1Cl)c1cccc2c1OCCO2	-19.53
CCc1nc(CN2CCCN(c3ncnc4ccccc34)CC2)no1	29.73
Cc1nc(CN(C)C(=O)c2cccc(CC3CCNCC3)c2)no1	-18.2
CC1=N[C@@]2(CC[C@@H]3CN(Cc4ccccc4F)C[C@@H]32)C(=O)N1C	100.6
CCOCC(=O)N1CCc2c(CN(C)C)nn(C(C)C)c2C1.O=C(O)C(F)(F)F	-22.21

SMILES	Percent Effect [%]
CCc1noc(CS(=O)(=O)Cc2ccccc2Cl)n1	-7.562
CCn1ccnc1CN(C)c1nc(-c2ccc(Cl)cc2)nc2c1CNC2	-33.82
CC(=O)Nc1nc(C(=O)NC(C)c2cccnc2)cs1 (stereo not given)	-4.684
Cc1nc(C)n(C2CCCN(C(=O)c3sccc3C3CC3)C2)n1 (stereo not given)	-8.521
CC(=O)NCC[C@H]1CC(C)(C)Oc2ccccc21	133.5
CC(NC(=O)N(C)Cc1ccsc1)c1ccc2c(c1)CCC(=O)N2 (stereo not given)	-10.24
CCn1c(CC2CCN(C(=O)c3cc(CC(C)C)on3)CC2)n[nH]c1=O	3.496
Cc1nn(C)c(Cl)c1C1CCCN1C(=O)c1ccnc(N(C)C)c1 (stereo not given)	115.9
CCOc1ncnc2c1CCN(c1cc(C(F)(F)F)ncn1)CC2	1.194
Cc1nc(C(C)C)sc1C(=O)N1CCN(C2CCSCC2)CC1	90.05
COCCCS(=O)(=O)N1CCN(Cc2cccn2C)CC1	-42.29
Cc1[nH]ccc1C(=O)N1CCOCC12CCCC2	102.2
CC[C@H]1COCCN1C(=O)CCCn1nnc(-c2ccc(F)cc2)n1	-1.392
CN(C)[C@@H]1CN(Cc2cccnc2)C[C@H]1c1cn(C)c2ccccc12.Cl	79.34
CC(C)c1nnc2n1CC(CNCc1ccncc1)CC2 (stereo not given)	-13.6
CCn1ncc2c1NC(=O)C(C#N)C21CCCC1 (stereo not given)	21.97
N[C@@H]1CC[C@@H]1NC(=O)c1ccccc1OC(F)(F)C(F)F	-9.663
CC(C)(C)OC(=O)N1CCCCC1C(=O)NCc1cc[nH]n1 (stereo not given)	-6.483
Cc1ccc(N2CCCC(NCc3ccc(C)s3)C2)nn1 (stereo not given)	102.5
Fc1ccc2c(c1)CCC2NCc1ccc(N2CCOCC2)cc1 (stereo not given)	-1.344
c1ccc(-c2nnc3ccc(N4CCC5(CCOC5)C4)nn23)cc1 (stereo not given)	-13.9
CNC(=O)C(C)(C)NC(=O)c1cc(COc2ccccc2OC)[nH]n1	6.418

SMILES	Percent Effect [%]
COCCc1noc(CN2CCCCC2Cn2cc(C)cn2)n1 (stereo not given)	4.505
CC(C)Nc1ncccc1C(=O)NCc1cnc(N(C)C)n1C	23.22
Cc1ccc2c(c1)CN(C(=O)c1cccnc1)C(CN(C)C)CO2.Cl (stereo not given)	73.73
CC(C)(C)c1nnc(CN2CCN(S(C)(=O)=O)CC2)o1	12.09
CN(C)c1ccc2c(c1)CN(C(=O)c1c[nH]cn1)C2c1cnco1 (stereo not given)	3.646
CN(CCc1ccccc1)Cc1nc(-c2cnccn2)no1	-27.95
O=C1N(c2ccc(Br)cc2)Cc2nc(=O)[nH]n21	13.29
CCn1c(CN(C)C)nnc1C1CCN(c2nccc(NC)n2)CC1	-2.442
CCS(=O)(=O)N1CCC2(CCC(N3CCCC3)c3ccccc32)CC1.O=C(O)C(F)(F)F (stereo not given)	6.992
O=C1CCSCC(C(=O)N2CCOCC2)N1 (stereo not given)	-11.6
Cn1ccc(C(=O)N2CCCC(Cc3cnc4ccccc4c3)C2)n1 (stereo not given)	126.8
O=C(NCc1nc2cc(F)ccc2[nH]1)c1ccc[nH]1	85.11
Fc1ccc(-c2nnc(CNC3CCc4ncnn4C3)o2)cc1 (stereo not given)	-10.58
CC(Cc1cccs1)C(=O)NCc1cccc(N2CCCC2=O)c1 (stereo not given)	1.255
O=C(Cc1ccc2c(c1)OCCO2)N1CCCC(n2cccn2)C1 (stereo not given)	7.45
CC(O)CN1CCC(=O)N(Cc2ccccc2)Cc2ccccc21 (stereo not given)	125.3
CCN(CC)C1CCN(C(=O)Nc2cc(F)c(OC)c(F)c2)C1 (stereo not given)	-0.1207
CCO[C@@H]1CC[C@H]2[C@H]1OCCN2S(=O)(=O)c1cn(C)cn1	-10.77
CN1[C@H](CN2CCCC2)C[C@@H]2CN(Cc3ccoc3)CC[C@@H]21.O=C(O)C(F)(F)F.O=C(O)C(F)(F)F.O=C(O)C(F)(F)F	3.946
CC(C)c1nccc(CN(C)Cc2cnn(-c3ccccc3)c2)n1	112.3
COc1ccc(N2CCC(C(=O)/N=c3/[nH]ccs3)CC2)nn1	7.434
